# Compound activity (PubChem)
# IL-1B inflam inh = inflammasome signaling inhibition, IL-1 beta readout; THP-1 LPS/ATP IL-1B secretion, AlphaLISA, 16 h; active compounds read low; activity change, % at 57.5 µM; hit rate 4.7% among 360,000; AID 743279; in the data active means activity change below about -50%; inconclusive means mostly about -30% to -49%
#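 THP-1 cells pretreated 1 hr with compounds (up to 57.5 uM final), then stimulated with LPS (250 ng/mL final) plus ATP (1.25 mM final); secreted IL-1B measured by AlphaLISA after 16 hr, decreased signal indicating inhibition.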
# VP16 counter = Gal4-VP16 reporter inhibition counter-screen; AID 2546; Drosophila S2 Gal4-VP16 UAS-luciferase, luminescence, 20 h; hit rate 3.5% among 310,000; Potency, µM (titrated, usually from 53.6 µM), without a hit: top-dose activity, negative = inhibition, most hits filed as inhibitors;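 further: Gal4-VP16 expression switched on by copper sulfate through the metallothionein promoter; potency means the concentration at half of the fitted maximal effect; nearly all actives have a fitted effect of over 50% in size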
# DT40 TDP1 CPT = DT40-hTDP1 cell growth loss with CPT. Potency, µM (highest dose often 46.2 µM), for inactives: top-dose activity change, negative = growth inhibition, most hits filed as inhibitors. chicken DT40 Tdp1-/-;hTDP1 cells + 20 nM CPT, ATP luminescence, 48 h. hit rate 12% among 420,000; further: potency means the concentration at half of the fitted maximal effect; nearly all actives have a fitted effect of over 55% in size
#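 Cell growth measured by CellTiter-Glo luminescence after a minimum 48 h, 37 C compound exposure with 20 nM CPT in Tdp1-knockout DT40 cells stably expressing hTDP1, seeded 400/well; qHTS titration format.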
# ELG1 repair inh = blocks ELG1-dependent DNA repair in HEK293T cells | HEK293T ELG1-luciferase reporter, luminescence, 16 h; DNA damage induced by 5-fluorouridine | Potency, µM (series often up to 46.1 µM), for inactives: at the highest dose activity change, negative = inhibition, actives largely listed as inhibitors | hit rate 2.3% among 330,000 | AID 504467; further: potency means the concentration at half of the fitted maximal effect; nearly all actives have a fitted effect of over 55% in size
#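 Luminescence from the luciferase reporter, measured 30 min after ONE-Glo reagent at room temperature, was the read-out. Beforehand, 2,000 cells per well were exposed for 16 hr at 37 °C to 5-fluorouridine together with compound or vehicle.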
# TDP1 cell noCPT = qHTS for Inhibitors of human tyrosyl-DNA phosphodiesterase 1 (TDP1): qHTS in cells in absence of CPT | Potency, µM (titrated, usually from 46.2 µM), for inactives: at the highest dose activity change, negative = growth inhibition, hits mostly inhibitors | hit rate 15% among 420,000 | DT40 Tdp1-/- hTDP1 cells, no CPT, ATP luminescence, 48 h; further: potency means the concentration at half of the fitted maximal effect; nearly all actives have a fitted effect of over 55% in size
#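 Cells were dispensed at 400 per well, compounds added by pin tool, plates incubated ≥48 hr at 37 °C, then CellTiter-Glo added for 30 min at room temperature before luminescence reading. Line: DT40 Tdp1-/- complemented with hTDP1; camptothecin omitted.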
# RORg inh = blocks mouse ROR gamma transcriptional activity; P51450; Drosophila S2 Gal4-RORgamma UAS-luciferase reporter, 20 h; Potency, µM (titrated, usually from 53.6 µM), for inactives: at the highest dose activity change, negative = inhibition, actives largely listed as inhibitors; hit rate 5.4% among 310,000; further: potency means the concentration at half of the fitted maximal effect; nearly all actives have a fitted effect of over 60% in size
# Target sequence (P51450 whole entry, looked up, the tested form may be a part): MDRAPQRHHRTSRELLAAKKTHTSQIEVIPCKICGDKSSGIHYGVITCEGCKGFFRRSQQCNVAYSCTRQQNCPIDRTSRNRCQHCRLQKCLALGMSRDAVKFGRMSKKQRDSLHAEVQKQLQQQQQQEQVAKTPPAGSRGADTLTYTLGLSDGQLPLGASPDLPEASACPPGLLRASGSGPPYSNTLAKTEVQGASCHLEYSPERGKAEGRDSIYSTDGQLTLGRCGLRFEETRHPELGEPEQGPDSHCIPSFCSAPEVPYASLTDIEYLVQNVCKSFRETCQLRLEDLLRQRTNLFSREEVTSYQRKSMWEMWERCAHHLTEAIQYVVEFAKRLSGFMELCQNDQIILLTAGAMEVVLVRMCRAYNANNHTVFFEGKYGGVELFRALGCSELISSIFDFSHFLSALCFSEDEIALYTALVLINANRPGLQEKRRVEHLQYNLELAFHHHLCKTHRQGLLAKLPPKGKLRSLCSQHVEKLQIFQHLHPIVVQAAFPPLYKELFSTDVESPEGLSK
#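 Drosophila Schneider cells stably carrying a metallothionein-driven Gal4 DBD–ROR gamma fusion and a UAS-Photinus luciferase reporter were exposed to compound for 1 hr, then induced with copper sulfate (700 uM final) for 20 hr at ambient temperature before luminescence reading.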
# An asterisk follows results filed as active; ? = inconclusive; / = no result shown; [ ] = another dose, or the depositor's remark. Most compounds without a hit are left out; they make up all but 21% or so of the library. Unless noted, the call rests on the fitted dose curve; in most records, active means well fitted curve in the direction sought with a large enough effect; inconclusive means small, poorly fitted or top-dose-only effect, or another doubt; inactive means no such curve, though single readings can be large; an effect the other way counts as inactive or inconclusive. On the % scale 0 is the no-effect control and ±100 the full control effect.
SMILES,IL-1B inflam inh,VP16 counter,DT40 TDP1 CPT,ELG1 repair inh,TDP1 cell noCPT,RORg inh
OCCN1CCN(C2Cc3cc(Cl)ccc3Sc3ccc(Cl)cc32)CC1 (centres undefined) (tested in a mixture with another compound),-98*,-1%,23µM*,-9%,?,15%
Cc1ccc(S(=O)(=O)CCC(=O)NCCc2ccc(Cl)cc2)cc1,-12,1%,-12%,7%,3%,-23%
CCOc1cc2c(c3c1C(c1ccccc1)N(S(=O)(=O)c1ccc(C)cc1)C3)C(=O)C=CC2=O (centres undefined),-118*,/,0.52µM*,/,0.58µM*,/
Cc1ccc(-c2nnc(SCC(=O)N3CCOCC3)nc2-c2ccc(C)cc2)cc1,-7,-2%,21µM*,?,?,11%
Nc1c(Br)c(=O)[nH]c(=O)n1-c1ccc(F)cc1,2,-8%,-99%,22%,23µM*,-38%
CCN1CCN(S(=O)(=O)c2ccc(F)c(C(=O)Nc3c(F)cc(F)cc3Br)c2)CC1,0,-3%,-16%,-1%,2%,30%
O=C1c2cccc3cccc(c23)C(c2nc3ccccc3[nH]2)N1C1CC1 (centres undefined),-15,/,-12%,/,-27%,/
COc1ccc(-c2cn3c(C)c(C(=O)N4CCN(c5ccccc5)CC4)sc3n2)cc1,2,/,?,/,?,/
O=C(NNC(=O)c1ncc(Cl)c(Cl)c1Cl)c1ccc(F)cc1,21,5µM*,?,19%,?,7.1µM*
COc1ccc(-c2nc(SC(C)C(=O)NC3CC3)n[nH]2)cc1 (centres undefined),-10,/,2%,?,1%,/
CCN1C(=O)c2cccc3c(S(=O)(=O)Nc4ccc(OC)cc4OC)ccc1c23,21,18µM*,?,?,?,?
O=c1c2cc3c(cc2[nH]c(=S)n1CCN1CCOCC1)OCO3,9,-7%,0%,-3%,-7%,?
CCOC(=O)c1c(NC(=O)C2C3C=CC(C3)C2C(=O)O)sc2c1CCC(C)C2 (centres undefined),-9,-4%,-23%,-4%,-28%,6%
OC(c1cccc(Cl)c1)c1ncc(-c2ccc3ccccc3c2)[nH]1 (centres undefined),-8,/,?,/,?,/
S=C(NCc1cccs1)Nc1cccc(Cl)c1,18,?,-18%,-7%,?,20µM*
COc1ccc(C2C3C=CCC(c4cccc(-c5ccc(C)cc5)c4)C3C(=O)N2Cc2ccccc2)cc1Cl (centres undefined),8,-6%,23µM*,-3%,13µM*,6%
COc1ncc2nc(-c3cc(F)cc(F)c3)c(=O)n(Cc3cccs3)c2n1,/,-5%,15%,/,10%,3%
Cc1ccc(/C=C2\SC(=S)N(CCCC(=O)Nc3ccccn3)C2=O)cc1,21,1.6µM*,?,?,?,0.45µM*
c1ccc(Nc2nc(NCC3CCCO3)c3ccccc3n2)cc1 (centres undefined),-101*,?,3.7µM*,?,3.3µM*,-19%
COc1ccc(CNS(=O)(=O)c2ccc3c(c2)C(C)(C)C(=O)N3C)cc1OC,/,/,4%,/,0%,/
CCOC(=O)N1CCC(NC(=O)CSCc2nc(-c3cccc(OC)c3)oc2C)CC1,-26,-3%,-16%,12µM*,?,24%
CC(C)c1ccc(NC(=S)NCc2cccs2)cc1,20,?,-24%,?,-8%,16µM*
O=C(NCCc1ccccc1)C1CCCN(c2ncnc3c2nc2n3CCCCC2)C1 (centres undefined),25,3%,?,?,?,-19%
Cn1c(=O)cc(OCCCC(=O)NCc2ccccn2)c2ccccc21,12,11%,-13%,?,0%,?
Cc1ccc(OCC(O)CN2CCCC2)cc1 (centres undefined),13,-1%,7%,7%,1%,-20%
SMILES,IL-1B inflam inh,VP16 counter,DT40 TDP1 CPT,ELG1 repair inh,TDP1 cell noCPT,RORg inh
COc1cccc(C(=O)NC2CC3CCC(C2)N3Cc2ccccc2)c1 (centres undefined),-6,-5%,-8%,-6%,-1%,13%
CCOc1ccc(N=Cc2ccc(N(C)C)cc2)c(O)c1,18,/,15µM*,/,7.3µM*,/
NC(c1csc(Nc2ccccn2)n1)C1CCCCC1 (centres undefined),-68*,/,15µM*,/,16µM*,/
CCCCCC(=O)Nc1nc(C)c(-c2csc(Nc3ccc(Cl)cc3)n2)s1,-6,3%,?,?,13µM*,10%
N#Cc1ccccc1NC(=O)CSc1nnc(-c2ccccc2)n1-c1ccccc1,26,19%,23µM*,?,?,9%
CCOC(=O)c1c(CSc2ccc(C)cc2)n(C)c2cc(Br)c(O)c(CN(C)C)c12,0,3%,?,?,8.2µM*,-33%
O=C1Cc2cc(S(=O)(=O)Nc3ccc(N4CCOCC4)cc3)ccc2N1,-8,/,3%,4%,1%,/
COc1cc2c(cc1OC)C(C)N(CCc1ccc(Cl)cc1)CC2 (centres undefined),-59*,/,?,/,?,/
O=S(=O)(NCCCN1CCOCC1)c1ccc(Cl)s1,2,-1%,?,3%,23µM*,29%
O=c1c2c3c(sc2n(Cc2cc(=O)n4ccccc4n2)c(=O)n1-c1ccccc1)CCC3,/,/,2%,/,-9%,/
CC(=O)OCC(NC(=O)C(Cc1ccccc1)NC(=O)OC(C)(C)C)C1OC(n2cc(F)c(=O)[nH]c2=O)C(OC(C)=O)C1OC(C)=O (centres undefined),/,-1%,/,/,/,-24%
CC(=O)c1c(C(C)=O)c(C)n(Cc2ccccc2)c1C,10,-4%,-19%,?,?,7%
O=C(c1ccc(COc2ccccc2Br)cc1)N1CCCCC1,-58*,-5%,15µM*,-10%,16µM*,2%
CN(C1CCCCC1)S(=O)(=O)c1ccc2c(c1)c(=O)c(C(=O)NCc1ccc(Cl)cc1)cn2C,/,/,-20%,/,?,/
CCC(C)(C)n1nnnc1C(c1ccccc1)N1CCN(Cc2ccccc2)CC1 (centres undefined),-6,4%,19%,8%,6%,6%
